# Several values for one entry are separate records, joined by “and”; a condition that tells them apart may be missing. Identical values can stand only once. The source holds several records for some structures; these can differ, active in one and inactive in another. Activity calls are given as the source filed them.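 How the source made its calls, unless noted: active means compounds whose cell count with miR-34 switched on is under 0.7 times the count with it off; inactive means the rest.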
# Experiments:
# [1] = compounds altering circadian rhythm period length – cell-based, LOPAC library, luminescence reporter (AID 2774; call rule not given here;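 further: values are relative to mean of DMSO wells on each plate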); conditions: circadian reporter cells, at 7 µM, actives lie on both sides
# [2] = P. berghei load reduction in hepatocytes – cell-based, HepG2, luciferase luminescence, HepG2 viability, primary screen (AID 624349; in the data active means parasite load remaining mostly below about 12%, no sharp cut-off; inactive means mostly above about 10%;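 further: 100% = mean of DMSO negative control wells on the same plate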); conditions: P. berghei liver stage in HepG2, luciferase luminescence, concentration not given here; parasite load remaining: stronger effect = lower value; viability: measured here: HepG2 viability without parasites
# [3] = system: Hepatitis C virus NS3 helicase; experiment: blockers of NS3h binding to ssDNA – biochemical, fluorescence polarization, LOPAC1280 library, primary screen (AID 687035; in the data active means inhibition above about 37%); conditions: Purified HCV NS3 helicase, Cy5-dT15 ssDNA binding fluorescence polarization; stronger effect = higher value; concentration not given here
# [4] = compounds altering Cy5-DNA-NS3h complex signal – biochemical, LOPAC1280, artefact control for HCV NS3 helicase inhibitor project (AID 687037; call rule not given here); conditions: Cy5-DNA-NS3h complex fluorescence interference counterscreen
# [5] = viability loss with induced miR-34 in A549 – imaging, A549 dox-inducible miR-34, nuclei and caspase counts, primary screen (AID 1347080); conditions: A549 miR-34 inducible, Hoechst nuclei count, 48 h
# [6] = blockers of cellular phospholipid synthesis – cell-based, LOPAC library, screen 4, primary screen (AID 1347384; call rule not given here); conditions: animal cells, phospholipid biosynthesis inhibition screen; at 10 µM
# [7] = MELAS cybrid and Rieske KO viability enhancers – cell-based, MELAS cybrids, Rieske KO mouse fibroblasts, CellTiter-Glo, primary screen (AID 1508586;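 active means mean z-score across replicates of 1.96 or higher in either the MELAS or the Rieske mutant cell line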;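 further: z relative to plate mean and SD of compound and empty wells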); conditions: low glucose
# [8] = galactose survival enhancers in mitochondrial complex I cybrids – cell-based, galactose medium, ATP luminescence, primary screen (AID 1645843;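 active means z-score of at least 1.8 in each of two replicates, scored against plate mean and spread of sample wells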;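 further: positive z means more ATP and so rescue of galactose-driven cybrid death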); conditions: complex I mutant cybrid cells, 72 h, stronger effect = higher value
# [9] = compounds altering viability of human ES cells (AID 493140; call rule not given here;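 further: cells exposed to compounds for four days before counting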); conditions: human embryonic stem cell survival screen; stronger effect = higher value
# [10] = chitosan synthesis blockers in C. neoformans – flow cytometry, Cibacron Brilliant Red staining (AID 1347148; call rule not given here;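 further: compound exposure lasted three days at 37 degrees C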); conditions: Cryptococcus neoformans chitosan, stronger effect = lower value; at 10 µM unless noted
# [11] = compounds altering HSF1 focus formation in cells – imaging, Selleck Cancer Library (AID 1347162; in the data active means plate-normalised HSF1 focus index below about 0.46); conditions: human cells, HSF1 nuclear foci imaging, at 10 µM; SSMD: measured here: HSF1 foci SSMD mean; cell count: measured here: cell number; plate-normalised HSF1 focus index: stronger effect = lower value
# [12] = stronger effect = lower value, cell number ratio, induced over uninduced
# [13] = measured here: relative caspase fold change +Dox/-Dox
# [14] = measured here: total cells with miR-34 induction, stronger effect = lower value
# [15] = measured here: total cells without miR-34 induction
# [16] = MELAS cybrid survival, CellTiter-Glo 48 h, stronger effect = higher value
# [17] = Rieske KO mouse fibroblast survival, CellTiter-Glo 72 h
compound,measurement,setting,value
COc1ccccc1N1CCN(CCCCNC(=O)c2ccc3ccccc3c2)CC1,period change,[1],0.185 h (inactive)
same,parasite load remaining,[2],110% (inactive) and 55% (inactive)
same,viability,[2],97.7% and 74.2%
same,inhibition,[3],-1% (inactive)
same,fluorescence ratio (interference),[4],1 (inactive)
same,fold change,[5]; [12],1.04 (inactive) and 0.819 (inactive)
same,fold change,[5]; [13],1.41 and 1.7
same,cell count,[5]; [14],7170 and 7370
same,cell count,[5]; [15],6900 and 9000
same,outcome,[6],inactive
same,z-score,[7]; [16],-0.843 (inactive)
same,z-score,[7]; [17],0.134
same,z-score,[8],-0.51 (inactive)
CCCCC[C@H](O)/C=C/C1=C(CCCCCCC(=O)O)C(=O)CC1,survival,[9],68.1 (inactive)
same,fold change,[5]; [12],0.976 (inactive) and 0.956 (inactive)
same,fold change,[5]; [13],1.34 and 1.33
same,cell count,[5]; [14],6120 and 6210
same,cell count,[5]; [15],6270 and 6500
same,fold fluorescence,[10],3.81 (inactive)
NC(N)=NCc1cccc(I)c1,period change,[1],0.01 h (inactive)
same,survival,[9],4 (inactive)
same,parasite load remaining,[2],28.4% (inactive) and 43.8% (inactive)
same,viability,[2],121% and 78.9%
same,inhibition,[3],-5% (inactive)
same,fluorescence ratio (interference),[4],0.9 (inactive)
same,fold change,[5]; [12],1.1 (inactive) and 0.739 (inactive)
same,fold change,[5]; [13],0.666 and 1.95
same,cell count,[5]; [14],8720 and 5880
same,cell count,[5]; [15],7960
same,outcome,[6],inactive
same,z-score,[7]; [16],-0.124 (inactive)
same,z-score,[7]; [17],-0.101
same,z-score,[8],-0.305 (inactive)
CO[C@H]1C[C@@H]2CC[C@@H](C)[C@@](O)(O2)C(=O)C(=O)N2CCCC[C@H]2C(=O)O[C@H]([C@H](C)C[C@@H]2CC[C@@H](O)[C@H](OC)C2)CC(=O)[C@H](C)/C=C(\C)[C@@H](O)[C@@H](OC)C(=O)[C@H](C)C[C@H](C)/C=C/C=C/C=C/1C,parasite load remaining,[2],55.9% (inactive)
same,viability,[2],106%
same,fold change,[5]; [12],0.856 (inactive) and 0.953 (inactive)
same,fold change,[5]; [13],1.35 and 1.11
same,cell count,[5]; [14],3240 and 7080
same,cell count,[5]; [15],3790 and 7430
same,SSMD,[11],1.27
same,cell count,[11],7610
same,plate-normalised HSF1 focus index,[11],1.08 (inactive)
same,z-score,[7]; [16],-0.0487 (inactive)
same,z-score,[7]; [17],0.674
same,z-score,[8],2.58 (active)
Nc1ccc2ncnc(NCCc3ccc(Oc4ccccc4)cc3)c2c1,parasite load remaining,[2],1.5% (active)
same,viability,[2],70.6%
same,fold change,[5]; [12],0.738 (inactive) and 0.708 (inactive) and 0.683 (active)
same,fold change,[5]; [13],1.4 and 1.31 and 3.23
same,cell count,[5]; [14],2180 and 3030 and 5480
same,cell count,[5]; [15],2950 and 4280 and 8020
same,SSMD,[11],-5.88
same,cell count,[11],2600
same,plate-normalised HSF1 focus index,[11],0.65 (inactive)
same,z-score,[7]; [16],-0.305 (inactive)
same,z-score,[7]; [17],-0.135
CC/C=C\C/C=C\C/C=C\CCCCCCCCCC(=O)O,survival,[9],95.1 (inactive)
same,fold change,[5]; [12],1.09 (inactive) and 1.03 (inactive)
same,fold change,[5]; [13],1.26 and 1.06
same,cell count,[5]; [14],5750 and 5880
same,cell count,[5]; [15],5250 and 5730
same,fold fluorescence,[10],4.88 (inactive)
CCCCCCCCCCCCC/C=C/[C@@H](O)[C@H](CO)NC(=O)CCCCCCC,survival,[9],77.3 (inactive)
same,fold change,[5]; [12],0.885 (inactive) and 1 (inactive)
same,fold change,[5]; [13],2.05 and 0.909
same,cell count,[5]; [14],5260 and 5480
same,cell count,[5]; [15],5940 and 5480
same,fold fluorescence,[10],4.66 (inactive)
CCCCCCCC/C=C\C/C=C\C/C=C\CCCC(=O)NCCO,survival,[9],87.2 (inactive)
same,fold change,[5]; [12],0.911 (inactive) and 1.07 (inactive)
same,fold change,[5]; [13],0.981 and 0.763
same,cell count,[5]; [14],6100 and 5740
same,cell count,[5]; [15],6690 and 5350
same,fold fluorescence,[10],4.64 (inactive)
CC/C=C\C/C=C\C/C=C\CCCCCCCC(=O)O,survival,[9],92.8 (inactive)
same,fold change,[5]; [12],0.97 (inactive) and 0.988 (inactive)
same,fold change,[5]; [13],1.3 and 0.691
same,cell count,[5]; [14],6070 and 5710
same,cell count,[5]; [15],6250 and 5780
same,fold fluorescence,[10],4.4 (inactive)
CC(=O)N[C@@H](CSC/C=C(\C)CC/C=C(\C)CCC=C(C)C)C(=O)O,survival,[9],97.2 (inactive)
same,fold change,[5]; [12],0.899 (inactive) and 1.06 (inactive)
same,fold change,[5]; [13],1.4 and 1.04
same,cell count,[5]; [14],5730 and 5900
same,cell count,[5]; [15],6380 and 5570
same,fold fluorescence,[10],5 [at 136 µM] (inactive)
O=C(O)CCC/C=C\CC1C2CCC(O2)C1CNNC(=O)Nc1ccccc1 (stereo not drawn),survival,[9],88.6 (inactive)
same,fold change,[5]; [12],0.964 (inactive) and 0.895 (inactive)
same,fold change,[5]; [13],1.45 and 1.09
same,cell count,[5]; [14],5700 and 5510
same,cell count,[5]; [15],5910 and 6160
same,fold fluorescence,[10],4.39 (inactive)
CCCCCCCC(=O)OC[C@H](CO)OC(=O)CCCCCCC,survival,[9],75.3 (inactive)
same,fold change,[5]; [12],1 (inactive) and 1.04 (inactive)
same,fold change,[5]; [13],1.36 and 0.811
same,cell count,[5]; [14],5210 and 5590
same,cell count,[5]; [15],5190 and 5400
same,fold fluorescence,[10],6.5 (inactive)
COC(=O)C1=C(C)NC(C)=C(C(=O)OC2CCCN(Cc3ccccc3)C2)C1c1cccc([N+](=O)[O-])c1 (stereo not drawn),fold change,[5]; [12],1.82 (inactive) and 1.04 (inactive)
same,fold change,[5]; [13],0.615 and 0.533
same,cell count,[5]; [14],3920 and 6890
same,cell count,[5]; [15],2160 and 6660
same,outcome,[6],inactive
same,z-score,[7]; [16],-0.438 (inactive)
same,z-score,[7]; [17],-0.0848
same,z-score,[8],-1.88 (inactive)
CCCCC/C=C\C/C=C\CCCCCCCCCC(=O)O,survival,[9],74.2 (inactive)
same,fold change,[5]; [12],0.992 (inactive) and 1.02 (inactive)
same,fold change,[5]; [13],0.988 and 0.888
same,cell count,[5]; [14],6110 and 5920
same,cell count,[5]; [15],6160 and 5820
same,fold fluorescence,[10],3.91 (inactive)
CCCCC[C@H](O)/C=C/[C@H]1C(=O)C[C@H](O)[C@@H]1C/C=C\CCCC(=O)O,survival,[9],96.1 (inactive)
same,fold change,[5]; [12],0.966 (inactive) and 0.979 (inactive)
same,fold change,[5]; [13],1.13 and 1.66
same,cell count,[5]; [14],6220 and 5740
same,cell count,[5]; [15],6440 and 5870
same,fold fluorescence,[10],3.99 (inactive)
